Hit rate of the full screen: of about 52,000 compounds, about 4,300 (8.3%) were called active. Cut-off read from the data, not from the text of the source: active = survival mostly below about 52% (no sharp cut-off); inactive = mostly above about 56%. The full list was thinned out, with actives kept by preference.
The compounds below were run on DeltatarO mutant (assay: growth inhibition of S. aureus wild type versus tarO mutant, primary screen, teichoic acid synthesis inhibitors, RN4220, OD600 (AID 463173)). Conditions: OD600, 18 h, active compounds read low, screened at 18.75 µg/mL (by protocol).

Row | SMILES | survival
1 | CCOc1ccc(Br)cc1C1C(C(=O)OC)=C(C)NC2=C1C(=O)c1ccccc12 (configuration not stated) | 48% (inactive)
2 | Cc1cn(C)c(CC(=O)N2CCN(c3ccccc3F)CC2)c1C(=O)O | 89% (inactive)
3 | Cc1c(C(=O)N2CCCCCC2)c(S(=O)(=O)NCc2ccccc2)c(C)n1C | 77% (inactive)
4 | O=C(Nc1ccc(Cl)cc1Cl)c1cc(S(=O)(=O)N2CCN(c3ccccc3F)CC2)ccc1F | 102% (inactive)
5 | CCOc1ccccc1-c1nc(C(N)=O)c2c(n1)n(-c1ccc3c(c1)OCO3)c(=O)n2C | 79% (inactive)
6 | COc1ccc(C2CC(=O)c3cc(-c4nc(-c5cccc([N+](=O)[O-])c5)cs4)c(=O)n(-c4ccc(OC)cc4)c3C2)cc1 (configuration not stated) | 57% (inactive)
7 | CCc1ccc(-n2c(=O)c3ccccc3n(CC(=O)NCCc3ccc(OC)c(OC)c3)c2=O)cc1 | 91% (inactive)
8 | CCN1CCN(C(=O)c2cnn(-c3cccc(C)c3)c2C2CCN(C(=O)OC(C)(C)C)CC2)CC1 | 89% (inactive)
9 | CCOC(=O)c1c(S(=O)(=O)NCC(=O)N2CCN(c3cccc(Cl)c3)CC2)c(C)n(C)c1C | 86% (inactive)
10 | O=C(Cn1c2[n+](c3ccccc31)CC(O)CS2)N1CCCCC1 (configuration not stated) | 72% (inactive)
11 | O=S(=O)(/C=C/c1ccccc1)N1CCOCC1 | 67% (inactive)
12 | CCN(C(=O)C1CCN(S(=O)(=O)c2c(C)noc2/C=C/c2ccc(C)cc2)CC1)c1cccc(C)c1 | 84% (inactive)
13 | Cc1ccccc1-c1ccnc2[nH]n(-c3ccccc3)c(=O)c12 | 47% (active)
14 | COc1ccc(-c2cn3nc(N4CCC(C(=O)NCc5ccc(F)cc5)CC4)sc3n2)cc1 | 88% (inactive)
15 | Cn1c(SCC#N)nc2c(c1=O)C1(CCCCC1)Cc1ccccc1-2 | 103% (inactive)
16 | COc1ccc(OCCn2cc(C(=O)C3CCCCC3)c3ccccc32)cc1 | 13% (active)
17 | O=C(Cn1nnc2sc(-c3ccccc3)cc2c1=O)Nc1cccc(C(F)(F)F)c1 | 40% (inactive)
18 | CCOc1ccc(-c2ncnn2-c2sc3c(c2C#N)CCCCC3)cc1 | 5% (active)
19 | Cc1ccc(CNC(=O)CCCCCn2c(=O)c3sccc3n(CC(=O)N3CCCCC3C)c2=O)cc1 (configuration not stated) | 48% (active)
20 | COc1ccc(S(=O)(=O)N(CC(=O)NCCc2ccccc2)c2ccc(Cl)cc2)cc1 | 83% (inactive)
21 | Cn1c(=O)n(C)c2cc(CNCc3ccccc3)ccc21 | 88% (inactive)
22 | Cc1nc(SCC(N)=O)c2c3c(sc2n1)CCCC3 | 80% (inactive)
23 | COc1ccc(CCNC(=O)CCCn2c(=O)c3ccccc3n(Cc3c(C)cc(C)cc3C)c2=O)cc1OC | 89% (inactive)

Row | SMILES | survival
24 | COc1cccc(-c2nnc(-c3ccccc3NC(=O)c3ccc(F)cc3F)o2)c1 | 78% (inactive)
25 | Cc1ccc2nc(-c3ccc(Cl)c(NC(=O)c4cccc([N+](=O)[O-])c4C)c3)oc2c1 | 126% (inactive)
26 | O=S(=O)(c1ccc(Br)cc1)c1nc(-c2ccco2)oc1SCc1ccccc1F | 44% (active)
27 | CCc1cnc2c(c1SCc1cc(OC)cc(OC)c1)c(=O)n(C)c(=O)n2C | 75% (inactive)
28 | Cc1ccc2oc(-c3cc(NC(=O)c4ccco4)ccc3Cl)nc2c1 | 0% (active)
29 | CCCCOc1cccc(C(=O)Nc2cccc3ccc(C)nc23)c1 | 75% (inactive)
30 | COC(=O)c1ccc(NC(=O)N2CCC(CN3CCc4ccccc4C3)CC2)cc1 | 6% (active)
31 | Cc1ccccc1S(=O)(=O)Cc1ccc(C(=O)N2CCN(c3cccc(Cl)c3)CC2)o1 | 54% (active)
32 | CC1CCN(C(=O)COc2ccc(C(C)C)cc2)CC1 | 86% (inactive)
33 | CC(=O)Nc1ccc(NC(=O)CCCn2nc(C)c3sc4ccccc4c3c2=O)cc1 | 83% (inactive)
34 | CCc1ccc(Nc2nc3ccccc3c3nnc(C)n23)cc1 | 92% (inactive)
35 | COc1ccc(NC(=O)C2CCN(c3nc4ccccc4[nH]3)CC2)cc1OC | 66% (inactive)
36 | CC(=O)c1ccc(NC(=O)CN(C)S(=O)(=O)c2cc3c(cc2Cl)NC(=O)CO3)cc1 | 72% (inactive)
37 | CNC(=O)c1ccc(Nc2nnc(-c3ccc(C)c(S(=O)(=O)N4CCOCC4)c3)c3ccccc23)cc1 | 61% (inactive)
38 | COc1cccc(-c2ccc3c(N)c(C(=O)c4ccc(Br)cc4)sc3n2)c1 | 28% (active)
39 | CCOC(=O)c1cc(-c2ccccc2)n(CCC(=O)NCCc2cccc(C)c2)c1C | 58% (inactive)
40 | COc1cc(C2c3c(-c4cc(C)ccc4O)n[nH]c3C(=O)N2CCCO)ccc1OCCC(C)C (configuration not stated) | 58% (inactive)
41 | NC(=O)c1c(NC(=O)c2cc(-c3ccc(F)cc3)on2)sc2c1CCCC2 | 62% (inactive)
42 | COc1ccccc1CNC(=O)CCC(=O)N1CC(C)Sc2ccccc21 (configuration not stated) | 111% (inactive)
43 | CCOC(=O)c1ccc(NC(=O)CCc2c(C)nc3c(c(C)nn3C(C)(C)C)c2C)cc1 | 55% (active)
44 | CCOC(=O)c1cc2occc2n1C(C)C(=O)OCC (configuration not stated) | 80% (inactive)
45 | CCOc1ccc2c(c1)c(=O)c(C(=O)c1ccccc1)cn2Cc1ccccc1F | 83% (inactive)
46 | CCc1cccc(-n2nnc(-c3nsc(NC(=O)c4ccc(C)cc4)n3)c2C)c1 | 54% (inactive)

Row | SMILES | survival
47 | CC(C)(C)c1ccc(CSC2=Nc3ccccc3C3=NC(CC(=O)NCc4cccs4)C(=O)N23)cc1 (configuration not stated) | 68% (inactive)
48 | Cc1cccn2c(=O)c3cc(C#N)c(=O)n(-c4nnc(SCc5ccc(Cl)cc5)s4)c3nc12 | 81% (inactive)
49 | CCc1ccc(NC(=O)Cn2c(=O)n(-c3cc(C)cc(C)c3)c(=O)c3oc4ccccc4c32)cc1 | 73% (inactive)
50 | CCCN1CCN(CCCNC(=O)c2ccc3c(c2)sc2nc(-c4ccc(C)cc4)cn23)CC1 | 18% (active)
51 | COc1ccc(-c2nc(C)c(CCNC(=O)c3ccc(C(F)(F)F)cc3)s2)cc1OC | -2% (active)
52 | COc1ccc(CNC(=O)CSc2ncc3c(n2)-c2ccc(Cl)cc2N(Cc2ccccc2)S3(=O)=O)cc1 | 49% (inactive)
53 | CCn1ccc2cc(S(=O)(=O)N3CCC(C(=O)NCc4ccc(F)cc4)CC3)ccc21 | 85% (inactive)
54 | COc1ccc(Br)c2c1-c1nc(NC(=O)c3ccccc3F)sc1C2 | 69% (inactive)
55 | O=C(Nc1cccc(Cl)c1)C1CCN(c2nc3ccccc3nc2C(F)(F)F)CC1 | 70% (inactive)
56 | Cc1ccc(C(=O)N2CCn3c4c(c5cc(C)ccc53)CCCC42)cc1 (configuration not stated) | -1% (active)
57 | CCOC(=O)c1c(C)n(-c2ccccc2)c2ccc(OC(=O)c3ccccc3NC(=O)C(C)C)cc12 | 47% (active)
58 | COc1ccc(CCNC(=O)c2nc(SCc3ccc(C)cc3)ncc2Cl)cc1OC | 65% (inactive)
59 | COc1ccc(OCC(=O)OCc2cc(=O)n3cc(C)sc3n2)cc1 | 6% (active)
60 | Cc1ccc(Cl)cc1NC(=O)c1csnn1 | 78% (inactive)
61 | Cc1c(C(=O)Nc2ccccc2)sc2ncn(CC(=O)N3CCOCC3)c(=O)c12 | 87% (inactive)
62 | CC(Oc1ccccc1F)C(=O)NCC1(N2CCOCC2)CCCCC1 (configuration not stated) | 61% (inactive)
63 | COc1ccc(C(=O)Nc2cccc(-c3nc4cccnc4s3)c2C)c(OC)c1 | 103% (inactive)
64 | COc1cc(OC)c(NC(=O)c2c3c(nc4ccccc24)C(=O)N(C2CCCCC2)C3)cc1Cl | 60% (inactive)
65 | Cc1cc(-n2c(C)nc3ccccc3c2=O)ccc1NC(=O)c1ccc([N+](=O)[O-])cc1 | 83% (inactive)
66 | Cc1coc2cc3oc(=O)c(CCC(=O)NCc4ccc(Cl)cc4)c(C)c3cc12 | 69% (inactive)
67 | CCOc1ccccc1CNC(=O)CCCN1C(=O)COc2ccc(C)cc21 | 93% (inactive)
68 | Cc1c(C(=O)Nc2ccc(-n3c(C)nc4ccccc4c3=O)cc2)cccc1[N+](=O)[O-] | 99% (inactive)
69 | CCOC(=O)c1c(Nc2cc(C)cc(C)c2)nnc(-c2ccccc2)c1-c1ccccc1 | 32% (active)

Row | SMILES | survival
70 | COc1ccc(N2CCN(C(=O)c3ccc4nc(N5CCC(C)CC5)sc4c3)CC2)cc1 | 84% (inactive)
71 | COc1ccccc1OCC(=O)NC1CC(=O)N(c2ccc3c(c2)OCCO3)C1 (configuration not stated) | 67% (inactive)
72 | Fc1ccc(-c2nc(Nc3cccc(C(F)(F)F)c3)nc3c2COc2ccccc2-3)cc1 | 54% (inactive)
73 | Cc1ccccc1NC(=O)Cn1c(=O)n(Cc2ccccc2)c(=O)c2c(C)c(C)sc21 | 136% (inactive)
74 | Cc1cc(S(=O)(=O)N(C)Cc2ccccc2)ccc1-n1cnnn1 | 81% (inactive)
75 | CCCc1cc(=O)n2[nH]c(NCc3c(F)cccc3Cl)nc2n1 | 86% (inactive)
76 | Cc1ccc(C)c(NC(=O)CN2C(=O)c3cccnc3Oc3ccc(C)cc32)c1 | 80% (inactive)
77 | COc1ccc(CC(=O)Nc2sc3c(c2C(=O)Nc2cccc(C)c2)CCCCC3)cc1 | 43% (active)
78 | Cn1cnc(S(=O)(=O)N2CCC(C(=O)N3CCN(c4ccccc4F)CC3)CC2)c1 | 75% (inactive)
79 | CCCc1cc(C(=O)Nc2c(C)nn(Cc3ccc(C)cc3)c2C)no1 | 73% (inactive)
80 | CCOc1ccc(CCNS(=O)(=O)c2c(C)nc3sc(C)cn3c2=O)cc1OCC | 58% (inactive)
81 | CCc1cnc2c(c1SC(C(C)=O)C(=O)N(C)C)c(=O)n(C)c(=O)n2C (configuration not stated) | 95% (inactive)
82 | CCOC(=O)CSc1nc2sc3c(c2c(=O)n1Cc1ccccc1)CC(C)CC3 (configuration not stated) | 64% (inactive)
83 | CCn1c(=O)c(C(=O)Nc2ccc(C(C)=O)cc2)nc2ccccc21 | 81% (inactive)
84 | COc1ccccc1CNC(=O)CSc1nc(=O)[nH]c2c1CCC2 | 78% (inactive)
85 | O=C(Nc1ccc2c(c1)N(C1CCCC1)C(=O)c1ccccc1S2)c1ccccc1 | 60% (inactive)
86 | CCC1=C(c2ccc(C)cc2)S(=O)(=O)N=C1N1CCC(C(=O)Nc2ccccc2C(=O)OC)CC1 | 89% (inactive)
87 | O=C(CNC(=O)c1ccccc1Cl)OCc1cc(=O)n2nc(C3CC3)sc2n1 | 78% (inactive)
88 | CCc1ccccc1NC(=O)C1CCN(c2nn3c(=O)cc(C)nc3s2)CC1 | 81% (inactive)
89 | CCC1CCCCN1C1CC(=O)N(c2ccc(NC(C)=O)cc2)C1=O (configuration not stated) | 96% (inactive)
90 | COc1ccc(-c2nc3scc(CCNS(=O)(=O)c4ccccc4F)n3n2)cc1 | 90% (inactive)
91 | Cc1ccc(-n2ncc(C(=O)NCCCN3CCCCC3)c2C2CCN(C(=O)OC(C)(C)C)CC2)c(C)c1 | 46% (active)
92 | COc1ccc(OCC(=O)Nc2cc(-c3nc4ccccc4o3)ccc2Cl)cc1 | 70% (inactive)
